GLS inhibitor: qHTS for Inhibitors of Glutaminase (GLS). AID 624170, 2012. GLS enzymatic activity, qHTS titration. 0.21% of 410,000 active. Potency, µM (titrated, usually from 45.5 µM), for the others: at the highest dose activity change, negative = inhibition, most hits filed as inhibitors; also: % is scaled to controls: 0 for no effect and ±100 for the full control effect
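Coupled fluorescence readout: glutamate oxidase/HRP/Amplex Red detect glutamate formed by hKGA from L-glutamine (1 mM solution added). Buffer 45 mM KH2PO4 pH 8.2, 0.02% Tween-20; reads at t0 and 30 min RT.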
G9a inh: qHTS Assay for Inhibitors of Histone Lysine Methyltransferase G9a. 8.8% of 350,000 active. Potency, µM (series often up to 102 µM), for inactives: at the highest dose activity, negative = inhibition, usual class: inhibitors. G9a H3K9 monomethylation, AlphaScreen, 2 h. AID 504332, 2011. Histone-lysine N-methyltransferase EHMT2 (Homo sapiens), Q96KQ7; also: % is scaled to controls: 0 for no effect and ±100 for the full control effect; nearly all actives have a fitted effect of over 75% in size
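Using a bead-based AlphaScreen, monomethylated H3K9 product from 2 h room-temperature reactions (G9a 20 nM, peptide 500 nM, SAM 20 uM) was detected with 0.5 ug/mL rabbit anti-H3K9me1 antibody.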
JMJD2A Tudor: qHTS Assay for Inhibitors of JMJD2A-Tudor Domain; Lysine-specific demethylase 4A (Homo sapiens), O75164; AlphaScreen JMJD2A-Tudor / H3K4me3 peptide binding; Potency, µM (top dose mostly 114 µM), for inactives: top-dose activity change, negative = inhibition, usual class: inhibitors; 4.4% of 390,000 active; also: % is scaled to controls: 0 for no effect and ±100 for the full control effect; nearly all actives have a fitted effect of over 50% in size
BAZ2B inh: qHTS Assay for Inhibitors of BAZ2B | AlphaScreen BAZ2B-H3K14Ac peptide displacement | Potency, µM (doses to about 114 µM), for the others: top-dose activity change, negative = inhibition, hits mostly inhibitors | 4.4% of 360,000 active | AID 504333, 2011; also: % is scaled to controls: 0 for no effect and ±100 for the full control effect; nearly all actives have a fitted effect of over 60% in size
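Complex of BAZ2B and biotin-H3K14Ac (50 nM apiece) forms over 30 min at RT, then faces library compounds up to 110 uM for another 30 min; AlphaScreen beads added, 20 min dark incubation, luminescence read.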
HP1b binding inh: HTS for Inhibitors of HP1-beta Chromodomain Interactions with Methylated Histone Tails | Chromobox protein homolog 1 (Homo sapiens), P83916 | AlphaScreen HP1-beta / biotin-H3K9me3 peptide binding | Potency, µM (series often up to 114 µM), for the others: at the highest dose activity change, negative = inhibition, most hits filed as inhibitors | 0.56% of 390,000 active | AID 540317, 2011; also: nearly all actives have a fitted effect of over 70% in size
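Compound inhibition of the preformed complex between 50 nM HP1-beta and 50 nM biotinylated H3K9me3 peptide was read by AlphaScreen. Buffer was PBS pH 7.4 with 0.01% Tween-20. Incubations ran 30 min at room temperature, with 10 ug/mL donor/acceptor beads.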
Active calls of the source: *; [ ] = remark or other dose. Rows were chosen to be rich in hits. Some 10% of all compounds tested hit in one or more screens of this group. Calls follow the shape of the dose curve; as a rule, active = well fitted curve in the direction sought with a large enough effect; inconclusive = small, poorly fitted or top-dose-only effect, or another doubt; inactive = no such curve, though single readings can be large; an effect the other way counts as inactive or inconclusive. Potency is read from the fitted curve at half-maximal effect.

Screening O=C(Oc1ccccc1)c1ccc2nsnc2c1 returned GLS inhibitor -9%, G9a inh inconclusive, JMJD2A Tudor inconclusive, BAZ2B inh 50µM* and HP1b binding inh -22%.
Screening N=c1nc(N2CCCCC2)cc(N)n1O returned GLS inhibitor 11%, G9a inh 9%[59 µM], JMJD2A Tudor -19%, BAZ2B inh -9% and HP1b binding inh 22%.
`CN1CCN(CCC(=O)Nc2ccc(Cl)cc2)CC1` gave GLS inhibitor 1%, G9a inh 11µM*, JMJD2A Tudor -25%, BAZ2B inh -17% and HP1b binding inh 9%.
O=C(OC(C(=O)NCc1cccs1)c1ccccn1)c1cccs1 (stereo unspecified) was read as GLS inhibitor 0%, G9a inh inconclusive, JMJD2A Tudor -11%, BAZ2B inh 56µM* and HP1b binding inh 13%.
COc1ccc(NC(=O)CSc2nc(-c3ccccc3)nc3cc(=O)[nH]n23)cc1 was read as GLS inhibitor -12%, G9a inh 17%[59 µM], JMJD2A Tudor -23%, BAZ2B inh -37% and HP1b binding inh 33%.
`COC(=O)C1CSc2[nH]c(=O)sc2C1c1ccc(O)c(OC)c1` (stereo unspecified) gave GLS inhibitor 1%, G9a inh 14µM*, JMJD2A Tudor -20%, BAZ2B inh -32% and HP1b binding inh 2%.
Brc1ccc(-c2ccc(CNCCSc3nnnn3-c3ccccc3)o2)cc1 was read as GLS inhibitor 1%, G9a inh 16µM*, JMJD2A Tudor -35%, BAZ2B inh 20µM* and HP1b binding inh 8%.
`COCCNC(=O)c1ccc(C)cc1C` gave GLS inhibitor -3%, G9a inh 17%, JMJD2A Tudor -14%, BAZ2B inh -5% and HP1b binding inh 33%.
COc1ccc(C)c2sc(N(CCCN(C)C)C(=O)CS(=O)(=O)c3ccc(F)cc3)nc12 was read as GLS inhibitor 7%, G9a inh 3%[59 µM], JMJD2A Tudor -16%, BAZ2B inh -3% and HP1b binding inh 14%.
COc1ccc(Br)cc1-c1nc(C)c(C(C)=O)n1O was read as GLS inhibitor 10%, G9a inh 10µM*, JMJD2A Tudor -18%, BAZ2B inh -30% and HP1b binding inh 18%.
`CCOC(=O)c1cc(C)n(CC2CCC(C(=O)Nc3ccc(C(=O)OC)cc3)CC2)c1C` (stereo unspecified) gave GLS inhibitor -4%, G9a inh 3%[59 µM], JMJD2A Tudor -8%, BAZ2B inh -12% and HP1b binding inh 41%.
CCOC(=O)C1=C(c2ccccc2)NC(=O)NC1c1ccc(OC)c(OC)c1 (stereo unspecified) was read as GLS inhibitor -5%, G9a inh 13%, JMJD2A Tudor 1%, BAZ2B inh -14% and HP1b binding inh 41%.
For O=C(COC(=O)/C=C/c1cccc(C(F)(F)F)c1)Nc1cccc(S(=O)(=O)NC2=NCCC2)c1 the results were GLS inhibitor -3%.
`COc1ccc(C2c3[nH]c4ccccc4c3CCN2CCCn2cccn2)c(F)c1` (stereo unspecified) gave GLS inhibitor -2%, G9a inh inconclusive, JMJD2A Tudor -35%, BAZ2B inh -38% and HP1b binding inh -23%.
`COC(=O)COc1ccc(NC(=O)C(c2ccccc2)c2ccccc2)cc1` gave GLS inhibitor -10%, G9a inh -2%, JMJD2A Tudor -19%, BAZ2B inh inconclusive and HP1b binding inh -3%.
For O=C(CCCN1C(=O)/C(=C/c2cccs2)SC1=S)Nc1ccccn1 the results were GLS inhibitor -9%, G9a inh inconclusive, JMJD2A Tudor inconclusive, BAZ2B inh inconclusive and HP1b binding inh inconclusive.
